# Experimental data from the supplement of paper PMC12494721.
# Structures can show the parent of a compound that is named as a salt.
# System: Ruminococcus gnavus DSM 108212
# Assay: fold change of Tryptamine concentration vs plate DMSO controls (fold change (ratio)); higher = more amine produced, active = hit call of the paper (significant change in both replicates, either direction)
# Conditions: incubation time: 27 h, anaerobic, 37 °C
# How it was run: (§1)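 In 80 µL wells, cultures of four gut bacterial strains in mGAM started at OD 0.1 before a 1:1 dilution and grew anaerobically at 37 °C for 27 h. Compounds were added to 20 µM final, except sweeteners at 50 µM final. After extraction of whole cultures with cold acetonitrile/methanol plus 0.1% formic acid and centrifugation, amines were measured by LC–triple-quadrupole MS in dynamic MRM mode against external calibration curves, with within-batch drift correction. Values give fold change over DMSO controls on the same plate, averaged across 2 biological replicates.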
row,SMILES,fold change of Tryptamine concentration
1,CC(N)C12CC3CC(CC(C3)C1)C2 (stereo unspecified) [Rimantadine hydrochloride] (20 µM),1 (inactive)
2,O=C(O)c1cc(-c2ccc(F)cc2F)ccc1O [Diflunisal] (20 µM),1.02 (inactive)
3,OC[C@H]1O[C@@H](O[C@@H]2[C@@H](CO)OC(O)(CO)[C@H]2O)[C@H](O)[C@@H](O)[C@H]1O (mixture of isomers) [Lactulose] (50 µM),1 (inactive)
4,COc1ccc2c3c1O[C@H]1C[C@@H](O)C=C[C@@]31CCN(C)C2 [Galanthamine hydrobromide] (20 µM),1.01 (inactive)
5,O=C(CCNNC(=O)c1ccncc1)NCc1ccccc1 [Nialamide] (20 µM),1 (inactive)
6,CC(C)OC(=O)C(C)(C)Oc1ccc(C(=O)c2ccc(Cl)cc2)cc1 [Fenofibrate] (20 µM),1.05 (inactive)
7,Cc1ccc2c(c1)c1c3n2CCNC3CCC1 (stereo unspecified) [Pirlindole mesylate] (20 µM),1.05 (inactive)
8,CC[N+](C)(C)Cc1ccccc1Br [Bretylium tosylate] (20 µM),1.03 (inactive)
9,COC(=O)[C@H](Cc1ccccc1)NC(=O)[C@H](CC(=O)O)NCCCc1ccc(OC)c(O)c1 [Advantame] (50 µM),0.899 (inactive)
10,O=C(c1cc(O)c(O)c(O)c1)c1ccc(O)c(O)c1O [Exifone] (20 µM),1.03 (inactive)
11,COc1cc(N)cn[n+]1-c1ccccc1 [Amezinium metilsulfate] (20 µM),1.06 (inactive)
12,CN[C@@H]1[C@@H](O[C@H]2O[C@H](CO)[C@@H](N)[C@H](O)[C@H]2O)OC2C[C@@H](N)[C@@H](O[C@H]3[C@H](O)[C@@H](O)[C@H](N)C[C@@H]3N)OC2[C@@H]1O (stereo partly specified) [Apramycin] (20 µM),0.96 (inactive)
13,COc1ccc2[nH]c([S+]([O-])Cc3ncc(C)c(OC)c3C)nc2n1 (stereo unspecified) [Tenatoprazole] (20 µM),1.01 (inactive)
14,CCCCC(=O)O[C@H]1CC[C@H]2[C@@H]3CCc4cc(O)ccc4[C@H]3CC[C@]12C [Estradiol Valerate] (20 µM),1 (inactive)
15,O=C(O)CCc1nc(-c2ccccc2)c(-c2ccccc2)o1 [Oxaprozin] (20 µM),1.03 (inactive)
16,CC(C)(C)NC[C@H](O)c1ccc(O)c(CO)c1 [Levalbuterol hydrochloride] (20 µM),0.89 (inactive)
17,COc1ccc(C(=O)c2ccc(C)cc2)c(O)c1 [Mexenone] (20 µM),1.03 (inactive)

# System: Escherichia coli IAI1
# Assay: fold change of Putrescine concentration vs plate DMSO controls (fold change (ratio)); higher = more amine produced, active = hit call of the paper (significant change in both replicates, either direction)
# Conditions: incubation time: 27 h, anaerobic, 37 °C
# How it was run: as §1
row,SMILES,fold change of Putrescine concentration
1,CCCSS/C(CCO)=C(/C)N(C=O)Cc1cnc(C)nc1N [Prosultiamine] (20 µM),0.949 (inactive)
2,CN(C)CCOC(c1ccccc1)c1ccccc1.Cn1c(=O)c2[nH]c(Cl)nc2n(C)c1=O [Dimenhydrinate] (20 µM),0.995 (inactive)
3,CCCCCCCN(CC)CCCC(O)c1ccc(NS(C)(=O)=O)cc1 (stereo unspecified) [Ibutilide fumarate] (20 µM),1.03 (inactive)
4,Cc1cccc(Nc2ccncc2S(=O)(=O)NC(=O)NC(C)C)c1 [Torsemide] (20 µM),1.06 (inactive)
5,C=C1c2cccc(O)c2C(O)=C2C(=O)[C@]3(O)C(O)=C(C(N)=O)C(=O)[C@@H](N(C)C)[C@@H]3[C@@H](O)[C@H]12 [Methacycline hydrochloride] (20 µM),0.177 (active)
6,O=C(O)CNC(=O)C(CS)Cc1ccccc1 (stereo unspecified) [Thiorphan] (20 µM),0.969 (inactive)
7,CCn1cc(C(=O)O)c(=O)c2cc(F)c(N3CCNCC3)nc21 [Enoxacin] (20 µM),0.878 (inactive)
8,Cc1ccc(-c2ncc(Cl)cc2-c2ccc(S(C)(=O)=O)cc2)cn1 [Etoricoxib] (20 µM),1.05 (inactive)
9,CNC(=O)OCc1cccc(COC(=O)NC)n1 [Pyricarbate] (20 µM),1.03 (inactive)
10,N#Cc1cc(NC(=O)C(=O)O)c(Cl)c(NC(=O)C(=O)O)c1 [Lodoxamide] (20 µM),1.17 (inactive)
11,CNC1(C)C2CCC(C2)C1(C)C (stereo unspecified) [Mecamylamine hydrochloride] (20 µM),0.992 (inactive)
12,CCOC(=O)[C@H](CCc1ccccc1)N[C@@H](C)C(=O)N(CC(=O)O)C1Cc2ccccc2C1 [Delapril Hydrochloride] (20 µM),1 (inactive)
13,CN1[C@@H]2CC[C@H]1C[C@@H](OC(c1ccccc1)c1ccccc1)C2 [Benztropine mesylate] (20 µM),1.03 (inactive)
14,C[N+]1(CCCCC[N+]2(C)CCCC2)CCCC1 [Pentolinium bitartrate] (20 µM),1.03 (inactive)
15,CC(=O)Oc1cc(C(F)(F)F)ccc1C(=O)O [Triflusal] (20 µM),1.04 (inactive)
16,COc1ccc2cc(CCC(C)=O)ccc2c1 [Nabumetone] (20 µM),0.871 (inactive)
17,CN1C(=O)CC(c2ccccc2)C1=O (stereo unspecified) [Phensuximide] (20 µM),1.21 (inactive)
18,CC(N)CCCC(C)(C)O (stereo unspecified) [Heptaminol hydrochloride] (20 µM),1.05 (inactive)
19,CN(C)CCOC(c1ccc(Cl)cc1)c1ccccn1 (stereo unspecified) [Carbinoxamine maleate salt] (20 µM),0.966 (inactive)
20,C=CCN1CCCC1CNC(=O)c1cc2nn[nH]c2cc1OC (stereo unspecified) [Alizapride hydrochloride] (20 µM),0.994 (inactive)

row,SMILES,fold change of Putrescine concentration
1,CC1(C)O[C@@H]2C[C@H]3[C@@H]4C[C@H](F)C5=CC(=O)C=C[C@]5(C)[C@H]4[C@@H](O)C[C@]3(C)[C@]2(C(=O)CO)O1 [Flunisolide] (20 µM),1.05 (inactive)
2,C=CC(N)CCC(=O)O (stereo unspecified) [Vigabatrin hydrochloride] (20 µM),1.02 (inactive)
3,CC(N)C12CC3CC(CC(C3)C1)C2 (stereo unspecified) [Rimantadine hydrochloride] (20 µM),0.947 (inactive)
4,O=C(O)c1cc(-c2ccc(F)cc2F)ccc1O [Diflunisal] (20 µM),1.07 (inactive)
5,OC[C@H]1O[C@@H](O[C@@H]2[C@@H](CO)OC(O)(CO)[C@H]2O)[C@H](O)[C@@H](O)[C@H]1O (mixture of isomers) [Lactulose] (50 µM),0.955 (inactive)
6,COc1ccc2c3c1O[C@H]1C[C@@H](O)C=C[C@@]31CCN(C)C2 [Galanthamine hydrobromide] (20 µM),1.03 (inactive)
7,O=C(CCNNC(=O)c1ccncc1)NCc1ccccc1 [Nialamide] (20 µM),0.997 (inactive)
8,CC(C)OC(=O)C(C)(C)Oc1ccc(C(=O)c2ccc(Cl)cc2)cc1 [Fenofibrate] (20 µM),1.03 (inactive)
9,Cc1ccc2c(c1)c1c3n2CCNC3CCC1 (stereo unspecified) [Pirlindole mesylate] (20 µM),1.06 (inactive)
10,CC[N+](C)(C)Cc1ccccc1Br [Bretylium tosylate] (20 µM),1 (inactive)
11,COC(=O)[C@H](Cc1ccccc1)NC(=O)[C@H](CC(=O)O)NCCCc1ccc(OC)c(O)c1 [Advantame] (50 µM),0.932 (inactive)
12,O=C(c1cc(O)c(O)c(O)c1)c1ccc(O)c(O)c1O [Exifone] (20 µM),1.01 (inactive)
13,COc1cc(N)cn[n+]1-c1ccccc1 [Amezinium metilsulfate] (20 µM),0.969 (inactive)
14,CN[C@@H]1[C@@H](O[C@H]2O[C@H](CO)[C@@H](N)[C@H](O)[C@H]2O)OC2C[C@@H](N)[C@@H](O[C@H]3[C@H](O)[C@@H](O)[C@H](N)C[C@@H]3N)OC2[C@@H]1O (stereo partly specified) [Apramycin] (20 µM),1 (inactive)
15,COc1ccc2[nH]c([S+]([O-])Cc3ncc(C)c(OC)c3C)nc2n1 (stereo unspecified) [Tenatoprazole] (20 µM),1.06 (inactive)
16,CCCCC(=O)O[C@H]1CC[C@H]2[C@@H]3CCc4cc(O)ccc4[C@H]3CC[C@]12C [Estradiol Valerate] (20 µM),0.88 (inactive)
17,O=C(O)CCc1nc(-c2ccccc2)c(-c2ccccc2)o1 [Oxaprozin] (20 µM),1.01 (inactive)
18,CC(C)(C)NC[C@H](O)c1ccc(O)c(CO)c1 [Levalbuterol hydrochloride] (20 µM),1.24 (inactive)
19,COc1ccc(C(=O)c2ccc(C)cc2)c(O)c1 [Mexenone] (20 µM),1.06 (inactive)
